Here are results for 16 compounds from ChEMBL document CHEMBL1961873, “Compounds: GSK PKIS; Assays: Nanosyn kinase panel” (2012).

Molecules are shown by their SMILES.

What is called inhibition is the change of the read-out against control, counted positive when it falls.

Test [1] addresses Serine/threonine-protein kinase MRCK alpha (Homo sapiens) (UniProt Q5VT25). To be noted: at 0.1 µM.
Test [2] has the same target. To be noted: at 1 µM.
Test [3] addresses Serine/threonine-protein kinase MRCK beta (Homo sapiens) (UniProt Q9Y5S2). To be noted: at 0.1 µM.
For test [4] the target is unchanged. The settings on record: at 1 µM.
The target in test [5] is Ribosomal protein S6 kinase alpha-5 (Homo sapiens) (UniProt O75582). The settings on record: at 0.1 µM.
Ribosomal protein S6 kinase alpha-5 (Homo sapiens), sequence (O75582 whole entry, looked up): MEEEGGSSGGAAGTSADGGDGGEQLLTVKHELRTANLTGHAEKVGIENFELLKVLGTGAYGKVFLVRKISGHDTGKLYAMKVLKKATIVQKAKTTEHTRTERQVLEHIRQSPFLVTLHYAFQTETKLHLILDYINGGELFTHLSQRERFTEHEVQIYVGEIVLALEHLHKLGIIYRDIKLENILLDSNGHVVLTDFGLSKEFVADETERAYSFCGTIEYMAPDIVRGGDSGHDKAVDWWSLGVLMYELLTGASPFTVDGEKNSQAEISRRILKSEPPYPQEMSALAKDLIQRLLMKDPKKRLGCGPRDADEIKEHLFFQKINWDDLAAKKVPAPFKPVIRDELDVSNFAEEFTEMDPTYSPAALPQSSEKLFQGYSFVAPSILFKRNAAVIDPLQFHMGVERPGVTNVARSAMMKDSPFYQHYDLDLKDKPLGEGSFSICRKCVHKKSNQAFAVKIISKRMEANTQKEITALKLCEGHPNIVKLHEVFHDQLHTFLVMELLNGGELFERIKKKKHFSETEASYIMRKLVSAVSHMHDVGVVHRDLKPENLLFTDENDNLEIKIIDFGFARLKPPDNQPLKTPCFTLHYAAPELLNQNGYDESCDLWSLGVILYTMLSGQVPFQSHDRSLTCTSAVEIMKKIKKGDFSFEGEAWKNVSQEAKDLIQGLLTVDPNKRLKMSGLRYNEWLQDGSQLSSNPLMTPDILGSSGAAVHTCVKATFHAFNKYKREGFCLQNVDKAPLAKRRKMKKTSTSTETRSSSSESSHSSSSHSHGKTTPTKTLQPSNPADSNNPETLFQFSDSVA
For test [6] the target is unchanged. The settings on record: at 1 µM.
Test [7] has as its target Ribosomal protein S6 kinase alpha-4 (Homo sapiens) (UniProt O75676). The settings on record: at 0.1 µM.
For test [8] the target is unchanged. To be noted: at 1 µM.
In test [9] the target is Ribosomal protein S6 kinase beta-1 (Homo sapiens) (UniProt P23443). The settings on record: at 0.1 µM.
Ribosomal protein S6 kinase beta-1 (Homo sapiens), sequence (P23443 whole entry, looked up): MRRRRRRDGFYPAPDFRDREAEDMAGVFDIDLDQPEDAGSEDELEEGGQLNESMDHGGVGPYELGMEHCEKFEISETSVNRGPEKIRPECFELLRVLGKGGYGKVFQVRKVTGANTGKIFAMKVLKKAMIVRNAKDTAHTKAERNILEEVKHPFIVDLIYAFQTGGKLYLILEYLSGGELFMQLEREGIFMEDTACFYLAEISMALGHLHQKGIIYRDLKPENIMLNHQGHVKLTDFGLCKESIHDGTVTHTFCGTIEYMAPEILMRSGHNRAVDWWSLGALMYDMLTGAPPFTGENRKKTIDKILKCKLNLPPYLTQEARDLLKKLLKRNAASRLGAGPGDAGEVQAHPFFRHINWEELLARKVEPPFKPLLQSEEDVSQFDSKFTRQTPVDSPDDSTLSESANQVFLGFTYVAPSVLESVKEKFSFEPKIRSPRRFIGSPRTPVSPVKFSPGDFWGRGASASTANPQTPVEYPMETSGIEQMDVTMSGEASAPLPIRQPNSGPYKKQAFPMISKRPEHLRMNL
For test [10] the target is unchanged. To be noted: at 1 µM.

Serine/threonine-protein kinase MRCK beta (Homo sapiens), sequence (Q9Y5S2 whole entry): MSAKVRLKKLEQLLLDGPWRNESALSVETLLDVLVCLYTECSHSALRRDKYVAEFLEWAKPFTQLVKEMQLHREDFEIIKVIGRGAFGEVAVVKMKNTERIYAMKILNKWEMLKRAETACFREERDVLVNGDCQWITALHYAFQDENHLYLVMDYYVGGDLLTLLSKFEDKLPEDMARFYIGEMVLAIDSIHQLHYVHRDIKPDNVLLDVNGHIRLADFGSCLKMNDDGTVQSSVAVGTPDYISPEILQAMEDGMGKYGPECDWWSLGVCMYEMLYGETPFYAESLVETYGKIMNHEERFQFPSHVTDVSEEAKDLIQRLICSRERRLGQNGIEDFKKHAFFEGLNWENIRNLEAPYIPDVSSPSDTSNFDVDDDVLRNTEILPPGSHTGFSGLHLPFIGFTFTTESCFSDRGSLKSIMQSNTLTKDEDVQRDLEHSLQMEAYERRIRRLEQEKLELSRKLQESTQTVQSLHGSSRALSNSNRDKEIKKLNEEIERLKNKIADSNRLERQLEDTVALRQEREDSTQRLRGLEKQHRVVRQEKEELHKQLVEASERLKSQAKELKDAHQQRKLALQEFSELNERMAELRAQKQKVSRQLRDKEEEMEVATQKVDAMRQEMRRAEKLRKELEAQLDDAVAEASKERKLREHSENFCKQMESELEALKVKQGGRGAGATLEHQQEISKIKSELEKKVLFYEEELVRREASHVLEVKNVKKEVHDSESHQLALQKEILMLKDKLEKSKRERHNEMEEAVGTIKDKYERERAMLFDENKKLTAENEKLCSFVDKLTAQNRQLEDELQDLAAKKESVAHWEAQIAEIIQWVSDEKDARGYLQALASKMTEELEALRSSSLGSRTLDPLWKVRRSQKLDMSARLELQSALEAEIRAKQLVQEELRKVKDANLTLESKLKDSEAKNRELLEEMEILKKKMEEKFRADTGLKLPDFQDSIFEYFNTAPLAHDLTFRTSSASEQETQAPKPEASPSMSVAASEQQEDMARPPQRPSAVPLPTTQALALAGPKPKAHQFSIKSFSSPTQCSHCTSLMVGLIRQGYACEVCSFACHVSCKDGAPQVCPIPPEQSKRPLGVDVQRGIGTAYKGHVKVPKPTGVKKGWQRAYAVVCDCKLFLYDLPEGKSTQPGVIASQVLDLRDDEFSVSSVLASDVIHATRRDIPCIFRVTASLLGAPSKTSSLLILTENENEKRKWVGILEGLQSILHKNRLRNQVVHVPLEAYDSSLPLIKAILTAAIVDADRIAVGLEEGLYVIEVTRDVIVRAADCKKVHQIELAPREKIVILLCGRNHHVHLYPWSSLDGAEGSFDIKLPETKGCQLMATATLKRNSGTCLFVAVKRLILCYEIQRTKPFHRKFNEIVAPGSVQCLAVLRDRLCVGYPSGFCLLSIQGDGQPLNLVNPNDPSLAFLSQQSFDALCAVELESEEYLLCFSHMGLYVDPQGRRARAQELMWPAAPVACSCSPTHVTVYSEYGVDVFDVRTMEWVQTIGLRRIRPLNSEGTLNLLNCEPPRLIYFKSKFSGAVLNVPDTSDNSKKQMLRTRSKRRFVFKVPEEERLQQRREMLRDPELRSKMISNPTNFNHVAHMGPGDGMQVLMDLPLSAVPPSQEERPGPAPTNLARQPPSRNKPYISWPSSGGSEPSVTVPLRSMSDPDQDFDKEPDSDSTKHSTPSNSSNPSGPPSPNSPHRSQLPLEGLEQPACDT
Ribosomal protein S6 kinase alpha-4 (Homo sapiens), sequence (O75676 whole entry, looked up): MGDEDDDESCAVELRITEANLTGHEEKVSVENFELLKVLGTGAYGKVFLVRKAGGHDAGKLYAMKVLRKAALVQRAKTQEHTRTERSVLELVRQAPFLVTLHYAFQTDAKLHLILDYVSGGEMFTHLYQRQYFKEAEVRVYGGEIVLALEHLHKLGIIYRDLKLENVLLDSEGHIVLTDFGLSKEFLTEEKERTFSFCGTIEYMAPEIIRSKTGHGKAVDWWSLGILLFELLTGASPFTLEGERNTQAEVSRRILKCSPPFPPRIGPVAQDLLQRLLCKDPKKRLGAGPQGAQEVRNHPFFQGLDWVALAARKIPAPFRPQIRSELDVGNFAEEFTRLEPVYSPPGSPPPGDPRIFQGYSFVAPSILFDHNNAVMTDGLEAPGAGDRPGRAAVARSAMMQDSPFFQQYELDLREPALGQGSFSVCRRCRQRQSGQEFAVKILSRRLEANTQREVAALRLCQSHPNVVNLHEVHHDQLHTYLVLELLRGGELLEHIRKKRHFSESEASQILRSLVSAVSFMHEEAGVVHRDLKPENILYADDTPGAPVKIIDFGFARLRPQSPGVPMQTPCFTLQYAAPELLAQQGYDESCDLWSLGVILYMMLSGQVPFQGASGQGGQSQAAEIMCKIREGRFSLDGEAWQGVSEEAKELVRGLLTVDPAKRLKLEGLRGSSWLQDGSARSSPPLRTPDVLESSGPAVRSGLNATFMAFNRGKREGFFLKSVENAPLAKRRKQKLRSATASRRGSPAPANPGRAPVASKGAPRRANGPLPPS

Take `CCn1c(-c2nonc2N)nc2cncc(C(=O)N3CC[C@H](N)C3)c21`: the inhibition in test [1] was 14.5%; in test [2], 68.7%; in [3], 23.1%; in [4], 67.2%; in [5], 67.9%; in test [6] it was 81.4%. The inhibition worked out at 44.5% in test [7], 74.3% in test [8], 32.9% in test [9] and 80.3% in test [10].

As to `NS(=O)(=O)c1ccc(N/N=C2\C(=O)Nc3ccc(C(=O)NCCc4c[nH]cn4)cc32)cc1`, the inhibition in [1] is -0.15%; in test [2], 2.43%; in test [3], 1.24%; in test [4], 2.13%; in test [5], 4.49%; in test [6], 5.44%. In addition, the inhibition in [7] is 4.34%; in [8], 18.7%; in test [9], 2.49%; in test [10] it was 8.75%.

As to `CN1CCC(C(=O)Nc2n[nH]c3nnc(-c4ccccc4)cc23)CC1`, the inhibition is 0.2% in test [1]; 2.63% in [2]; -0.23% in [3]; 0.78% in test [4]; -1.68% in [5]; -1.22% in test [6]. In addition, the inhibition worked out at 2.89% in [7], 4.31% in [8], 1.63% in test [9] and 2.47% in [10].

`Fc1cccc(COc2ccc(Nc3ncnc4cc(-c5ccc[nH]5)sc34)cc2Cl)c1`: the inhibition in test [1] is -0.43%; in test [2], -1.14%; in [3], 0.61%; in test [4], 0.75%; in test [5], 0.34%; in test [6], 0.11%. Besides, the inhibition worked out at 3.11% in test [7], 4.08% in [8], 0.99% in test [9] and 1.05% in test [10].

With `COc1cc(C=NNc2ncnc3c2cnn3-c2ccccc2)ccc1O`, the inhibition in test [1] is 0.09%; in test [2], 3.38%; in test [3], 1.02%; in test [4], 2.48%; in [5], -3.81%; in test [6], -1.13%. For the same compound, the inhibition in [7] stood at 1.6%; in test [8] it was 4.55%; in test [9], 2.72%; in test [10], 10.3%.

For `COc1cc2ncn(-c3cc(O[C@@H](C)c4ccccc4Cl)c(C(N)=O)s3)c2cc1OC`, the inhibition in test [1] worked out at 1.42%; in test [2], 0.91%; in test [3], 0.43%; in test [4], 3.35%; in [5] it was 11.4%; in test [6], 11.6%. Besides, the inhibition came to 4.79% in test [7], 5.46% in test [8], 0.94% in test [9] and 2.16% in [10].

For the compound `NC(=O)c1cccc(Nc2nccc(Nc3cccc4[nH]ncc34)n2)c1`, the inhibition is -0.16% in test [1]; 2.18% in test [2]; 0.71% in test [3]; 3.5% in test [4]; -3.36% in test [5]; 2.78% in test [6]. Further, the inhibition in [7] was -1.85%; in [8], 1.24%; in [9], -1.61%; in [10], 4.1%.

On to `CC(=O)Nc1cccc(C#Cc2cncnc2Nc2ccc(OCc3cccc(F)c3)c(Cl)c2)n1`, for which the inhibition in test [1] was found to be 2.04%; in [2], 4.47%; in test [3], 0.72%; in [4], 3.16%; in test [5] it was 8.63%; in test [6], 10.1%. The inhibition in [7] was 2.79%; in [8], 4.81%; in [9] it was 0.05%; in test [10] it was 0.93%.

For `CCn1c(-c2nonc2N)nc2cncc(C(=O)N3CCNCC3)c21`, the inhibition in test [1] came out at 5.33%; in test [2], 7.84%; in test [3], 0.36%; in [4], 3.02%; in test [5], 5.57%; in test [6], 7.4%. The inhibition was 3.28% in test [7], 4.71% in test [8], 2.87% in test [9] and 4.44% in test [10].

As for `CC(C)=Cc1cccc2c1/C(=N/Nc1ccc(S(N)(=O)=O)cc1)C(=O)N2`, the inhibition is 1.91% in test [1]; 3.43% in test [2]; -0.74% in [3]; 0.5% in [4]; 7.7% in test [5]; 11.4% in test [6]. The inhibition was found to be 2.65% in test [7], 15.9% in [8], 1.06% in test [9] and 5.23% in test [10].

Turning to `Cc1cc(O)cc(C)c1/C=C/c1cncc(-c2nn[nH]n2)c1`, the inhibition was -0.28% in test [1]; -0.43% in [2]; 0.47% in test [3]; 0.57% in test [4]; 3.79% in test [5]; 1.87% in test [6]. The inhibition in [7] came to 1.46%; in test [8], 2.78%; in test [9], 1.11%; in [10], 1.97%.

In the case of `CCCN1CCC(Oc2cc(Nc3nc(Nc4cccc(F)c4C(N)=O)c4cc[nH]c4n3)c(OC)cc2Cl)CC1`, the inhibition in test [1] is 0.81%; in [2], -1.24%; in test [3] it was 1.36%; in test [4] it was 2.2%; in test [5] it was 1.01%; in test [6], 3.87%. Also, the inhibition is 1.03% in test [7], 1.99% in test [8], -0.03% in test [9] and 1.36% in test [10].

As for `[O-][S+]1CCN(Cc2ccc(-c3ccc4ncnc(Nc5ccc(OCc6ccccc6)c(F)c5)c4c3)o2)CC1`, the inhibition was 0.13% in test [1]; -0.47% in [2]; -0.5% in test [3]; 0.8% in test [4]; 1.59% in [5]; 1.41% in test [6]. Moreover, the inhibition in [7] is -0.07%; in test [8], 2.42%; in test [9], 0.52%; in test [10], 0.86%.

In the case of `CNC(=O)c1cncc(/C=C/c2c(Cl)cccc2Cl)c1`, the inhibition amounted to 4.22% in test [1]; 1.78% in test [2]; 0.12% in test [3]; 0.52% in test [4]; 0.58% in test [5]; 1.1% in test [6]. The inhibition is 2.15% in test [7], 3.75% in [8], 1.85% in test [9] and 2.12% in [10].

With `CS(=O)(=O)CCNCc1ccc(-c2ccc3ncnc(Nc4ccc(OCc5cccc(F)c5)c(C(F)(F)F)c4)c3c2)o1`, the inhibition in [1] is -0.31%; in test [2] it was 1.73%; in test [3] it was -0.15%; in test [4], 0.67%; in [5], 9.28%; in test [6] it was 8.53%. Moreover, the inhibition in test [7] is 2.67%; in test [8], 2.44%; in test [9], 1.58%; in test [10], 2.22%.

Regarding `CC1=C(C(=O)Nc2ccc3[nH]ncc3c2)C(c2ccc(F)cc2)NC(=O)N1` (stereo not given), the inhibition was found to be 2.04% in test [1]; 12.4% in test [2]; 5.57% in test [3]; 29.9% in test [4]; 8.51% in test [5]; 34.2% in test [6]. Besides, the inhibition in test [7] amounted to 3.34%; in test [8], 16.7%; in test [9] it was 1.64%; in test [10], 13.8%.
